# Laboratory results from the OligoGym collection.
# Molecular target: REPS2
# Test: pooled miR-30 sensor sort-seq; sequence = guide strand
# Settings: shRNA
# Further: reference of the scale not given here.
row,Sequence,sensor-assay potency score (higher = more potent)
1,ATTGACATAGTACTCGCGCTGT,0.431
2,TAGTACTTTTCAAAGCTTGTTT,-0.389
3,TTCTGTGATCTGGTGCAGCGTC,-0.566
4,TGTTCTTCTGTTATCCTCCAGG,-0.549
5,TTGACATAGTACTCGCGCTGTT,-0.809
6,TTCTTGATGAACCTCCTTGAGC,-1.27
7,TTTGACACAGTCAAACATCTAT,-0.0627

# Molecular target: RERG
# Test: as above
# Settings: shRNA
row,Sequence,sensor-assay potency score (higher = more potent)
1,TTTGTTTCCAACCAAGATGAGA,-1.39
2,TTCTACATCTTCTACTAGCATT,-1.27
3,TTAATTTGCTTGTCTTTTGGAC,-0.0136
4,TAGAGTTCCTTCTATTTCCTGT,0.463
5,TTTGATCTCATCTAGGATGTTC,0.194
6,TCTTCTGTGCTAACCTGCCTGG,-0.541
7,TAATTTTTCTTACTGTACCTGG,0.0466
8,TTGCCCTGCACCATCCTCCGGC,-0.458
9,TAATTCTACATCTTCTACTAGC,-0.25
10,TTGACATGCGTGGTGGAGCTGC,-0.453
11,TTAGACACATTTATTCAGCTGT,0.3
12,AACAACTTCATCATCGATGGTT,-0.0718

# Molecular target: REST
# Test: as above
# Settings: shRNA
row,Sequence,sensor-assay potency score (higher = more potent)
1,TTTGCTGTAATCTTTTCCCTTT,-0.0854
2,TTCAATAAGGACTTGCTCCTTC,0.499
3,TTTCACTTTTGAGACATCCATT,-1.15
4,TATTTGAACTGTAAATATCTGG,-0.000404
5,TTGAACTGTAAATATCTGGAGC,-0.111
6,TATCTGAACAGGCTCCTTCTGG,-0.749
7,TTTCTTAGCACTGTGAACTCTG,0.443
8,TAGATTTGAAGTGATACTGTAG,0.294
9,TACACTTGTAGACTCGCTCATT,-0.726
10,TATCTTAACAGGTTCCTTCTGG,0.123
11,TTCATCTTCATCAATTTCCTGA,0.487
12,TTGGTCTTCGAGCTCTTGCCTT,-0.836

# Molecular target: RET
# Test: as above
# Settings: shRNA
row,Sequence,sensor-assay potency score (higher = more potent)
1,TTCCGGTTGAGAACCAGCCTAT,-0.898
2,TTGTCTGGCCTCTCCATCCGGT,-0.338
3,TCGTCGTACACGGTCACCGGGA,-0.762
4,TTGAACTCCACCACGGCGCTGG,0.715
5,TTTAACTGGAATCCGACCCTGG,0.235
6,TTGGGTCTCCACAACATCGCAG,-0.15
7,TACAATTTGATGACATGTGGGT,0.209
8,TTAAGCATATCTGAAAACCAAA,-1.63
9,TAAACATCTCGGGACAAGCCGA,-0.999
